Many of the other results were omitted from the sample, so hits are more common in it than they were.
Tg IFNy HTS = T. gondii growth inhibition with IFN-gamma, primary screen, cell-based; AID 1259416, 2018; Toxoplasma gondii growth in IFN-gamma-treated host cells; stronger effect = lower value; 3.8% of 69,000 active; activity change, negative = inhibition, % (concentration not given with the values); in the data active means activity change below about -70%, passing the limit was not always enough;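 further: host cells are HeLa cells infected with Toxoplasma gondii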
Active calls of the source: *; i = inactive; ! = not active in a repeat.

SMILES	Tg IFNy HTS
O=C(c1cccc(F)c1)N1CCc2c([nH]c3ccccc23)C1c1ccc(Cl)cc1 (centres undefined)	-53
COC[C@@H]1CN(C)C(=O)[C@H]2CCN(Cc3cnn(C)c3)CC[C@H]12	76
COc1ccc(CCCC(=O)Nc2ccc(Cn3ccnc3)cc2)cc1C	-4
Cc1nnc(Sc2c(N)n(C)c(=O)[nH]c2=O)s1	3
CCCCN(C)Cc1ccc(C(=O)Nc2c(C)noc2C)cc1	-4
Cc1cccc(-c2nnc(-c3nc(Nc4ccc(C)c(F)c4)c4ccccc4n3)o2)c1	52
COCCN1CCC2C(CC(Cn3cccn3)N2C(C)=O)C1 (centres undefined)	39
O=C(c1ccccc1C1CCNC1)N1CCC(O)(c2cccnc2)CC1 (centres undefined)	-3
Cc1nn(C)c(C)c1CNC(=O)c1ccc(-c2nc(CN3CCc4ccccc43)c(C)o2)cc1	108
Cc1ccsc1C(=O)N1CCc2nc(-c3cnn(C)c3)nc(N(C)C)c2C1	-3
O=C(C(=O)N1CCC(N2CCCC(C(=O)N3CCOCC3)C2)CC1)c1ccco1 (centres undefined)	3
COc1ccccc1C(=O)N1CCN(Cc2nc(-c3cccnc3Cl)no2)CC1	71
Cc1ccc(-c2nc(Cn3nnc(C(=O)NCc4ccc5c(c4)OCO5)c3C)c(C)o2)cc1	-45
COC(=O)c1c(NCCC(C)C)c2cccc(Cl)c2[nH]c1=O	-85*
CCCCOc1ccc(-c2nnc(-c3cccs3)n2-c2ccccc2)cc1	-80*
Cc1ccc(NC(=O)OC2CCCCC2)cc1NC(=O)OC1CCCC1	-105*
CSc1ccc(C2c3[nH]c4ccccc4c3CCN2C(=O)c2ccc(N(C)C)cc2)cc1 (centres undefined)	-53
Cc1cccc(C(=O)NCCc2sc(-c3cccc(F)c3)nc2C)c1	-3
COc1ccc(-c2nc(Cc3noc(-c4ccccc4F)n3)c(C)o2)cc1	-113*
CN(C)C(=O)c1ccc(S(=O)(=O)c2ccc(NC(=O)C(C)(O)C(F)(F)F)c(Cl)c2)cc1 (centres undefined)	-28
Cc1nc(S(=O)(=O)N2CCC3(CC2)C(=O)Nc2ccccc23)cn1C	1
O=C(O)c1ccc(-c2cccc(-n3cccn3)c2)o1	-45
CCCN1C(=O)CCc2cc(NS(=O)(=O)c3cccs3)ccc21	5
CC(C)NC(=O)N1Cc2nccn2CC(COc2cccnc2)C1 (centres undefined)	9
CCc1cc2c(=O)n(CC(=O)N(C)Cc3nnc(-c4ccccc4)o3)cnc2s1	-7
SMILES	Tg IFNy HTS
Cc1oc(-c2ccccc2)nc1Cn1cnc2nc3c(cc2c1=O)CC(C)CC3 (centres undefined)	20
CCOc1ccc(-c2cc3c(=O)n(Cc4nc(-c5ccccc5OCC)oc4C)ccn3n2)cc1	91
Cc1c(NC(=O)c2sc3nc(-c4ccccc4)cn3c2C)c(=O)n(-c2ccccc2)n1C	20
CCOC(=O)c1ccccc1NC(=O)N1CCC2(CC1)Nc1cc(F)ccc1-n1cccc12	52
Cc1cc(C)cc(NC(=O)CN2C(=O)CCc3cc(S(=O)(=O)N4CCC(C)CC4)ccc32)c1	19
COc1ccc([C@H]2CC=CC[C@H](C)Oc3ccccc3C(=O)N(C)[C@@H](C(C)C)C(=O)N2)c(OC)c1 (mixture of isomers)	-11
CCOc1ccccc1C(=O)N1CCC2(CC1)Nc1ccc(Cl)cc1-n1cccc12	-104*
CCN1c2cc(C)ccc2-n2cccc2C12CCN(C(=O)NC(C)C)CC2	-16
CCC1C(=O)NCCN1C(=O)CCc1c(C)nn(-c2ccccc2)c1C (centres undefined)	0
O=C(Cn1c(=O)cc(C(=O)N2CCCC2)c2ccccc21)Nc1ccc(F)c(Cl)c1	7
CN(C)CCCN1c2ccccc2Sc2ccccc21	-22
CN(C)CCC1(c2ccc(Cl)cc2)Cc2ccccc2C(=O)O1 (centres undefined)	14
O=C(c1ccccn1)N1CCCC2(COCCN(c3cccnc3)C2)C1 (centres undefined)	-1
CN1C(=O)CCc2cc(NC(=O)c3cc4ccccc4[nH]3)ccc21	79
CCn1c(C)nnc1SCCNc1cc(OC)ncn1	8
Cc1ccc(NC(=O)Cn2c(=O)cc(C(=O)N3CCCCC3)c3ccccc32)cc1F	9
Cc1ccc(-n2cc(CN(C)CCc3cnn(C)c3)c(-c3cccc(C)c3)n2)cc1	-25
COc1ccc(-c2ccnc(SCC(=O)Nc3ccccc3)n2)cc1	-23
COc1cccc(-c2nc3c(s2)CN(S(=O)(=O)c2ccc(C(C)C)cc2)CC3)c1	-37
CCC(=O)Nc1ccc2c(c1)OC[C@H](C)N(Cc1ccccc1)C[C@@H](C)[C@@H](OC)CN(C)C2=O	211
CCCn1c(=O)c(-c2nc(-c3cc(OC)ccc3OC)no2)c(O)c2ccccc21	60
CCOC[C@H]1CCC2C(CCN2Cc2ccc3c(c2)OCO3)O1 (some centres undefined)	-6
Cn1cnc2c(NCc3ccccc3)nc(NCCO)nc21	7
Cc1nc(-c2cccc(F)c2)sc1CCNC(=O)c1cccc(Cl)c1	18
CC(C)C(=O)N1CCC(c2nc(-c3ccncc3)ncc2S(C)(=O)=O)CC1	3
SMILES	Tg IFNy HTS
OCCOCCN1CCN(C2=Nc3ccccc3Sc3ccccc32)CC1	-4
COC(=O)c1sccc1N/N=C1\C(=O)c2sccc2N(C)S1(=O)=O	121
Cc1nc2ncccn2c1C(=O)N1CCCC2(C1)C(=O)Nc1ccccc12 (centres undefined)	-82*
CO[C@H]1CN(C)C(=O)c2ccc(NC(=O)Nc3cc(F)ccc3F)cc2OC[C@@H](C)N(C(=O)c2ccccn2)C[C@@H]1C	-88*
Cc1ccc(S(=O)(=O)c2ncsc2SCc2ccc(Cl)cc2Cl)cc1	-94*
COc1ccc(NC(=O)COc2nc(C)nc3ccccc23)cc1	18
CCOC(=O)C1CCN(C(=O)c2oc3ccc4c(c3c2C)C(O)CC2(CCCCC2)O4)CC1 (centres undefined)	-81*
COc1c(F)cc(C2CC(=O)Nc3c2c(C(C)C)nn3C)cc1Cl (centres undefined)	4
CN(C)CCNC(=O)Nc1c[nH]c2ccccc2c1=O	-14
COC(=O)Nc1nc2ccc(SC(C)C)cc2[nH]1	-66
CN(C)CC/C=C1\c2ccccc2Sc2ccc(Cl)cc21	-77*!
COc1cccc(CNC(=O)c2nc(Nc3ccccc3)c3ccccc3n2)c1	-54
Cc1ccc(CNC2=NCCNC23CCN(S(=O)(=O)c2cccs2)CC3)cc1	8
CCN1CCN(CC2(O)CCCN(CCCc3ccccc3)C2=O)CC1 (centres undefined)	0
CC1CCN(S(=O)(=O)c2ccc3c(ccc(=O)n3CC(=O)NCc3ccc(Cl)cc3)c2)CC1	-64
O=C(c1cccnc1)N1CCn2cc(CN3CCCC3)nc2C1	-4
O=C(Nc1cccnc1)c1cc(-c2cnc(N3CCCC3)nc2)cn1CC1CC1	-2
Cc1ccc(Oc2ccc(CNC(=O)c3c(-c4ccncc4)noc3C)cc2)cc1	-84*
CN(C)c1cc(OC2CCN(C(=O)c3c[nH]c4ccccc34)C2)ncn1 (centres undefined)	-84*
Cc1oc(C2CCN(S(=O)(=O)c3cccc(F)c3)CC2)nc1C(=O)N1CCCC1	13
CCOc1ccc(CCNC(=O)c2nc(N3CCCC3)c3ccccc3n2)cc1OCC	-63
Cc1ccc(F)cc1S(=O)(=O)N1CCC(c2nc(C(=O)N3CCCC3)c(C)o2)CC1	-82*
CCOc1ncccc1-c1ccc2ncsc2c1	-17
CC1CCN(S(=O)(=O)c2ccc3c(c2)CCC(=O)N3CC(=O)Nc2cccc(F)c2)CC1	-11
CCOC(=O)c1sc2sc(-c3ccn[nH]3)c(C)c2c1C	-110*
Clc1ccc(-c2nc(N3CCN(Cc4ccc5c(c4)OCO5)CC3)c3ccccc3n2)cc1	17

From PubChem BioAssay
